High-throughput results as filed in PubChem BioAssay.
A selection: hits, their analogues and other compounds. The true share with any hit is near 2.9%.
ERa coact inh – ERα–SRC-1 coactivator interaction inhibitors, primary screen, biochemical, TR-FRET, ERα LBD, estradiol-bound; Estrogen receptor (Homo sapiens), P03372; TR-FRET ER-alpha LBD / SRC-1 peptide; inhibition, % at 25.6 µM; 86,000 compounds, 1.7% hits; AID 629, 2007; in the data active = inhibition above about 50%;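 also: 0% = receptor plus peptide control and 100% = peptide only without receptor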
Candida biofilm – clotrimazole potentiators killing Candida biofilms, primary screen, with clotrimazole, Alamar Blue | C. albicans biofilm + clotrimazole | 85,000 compounds, 0.14% hits | inhibition, % at 6 µM | AID 834, 2007;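 active = inhibition above 20%; inactive = inhibition below 20%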;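 also: preformed 24 hr biofilms exposed to compound for 48 hr; 0% = biofilm without compound and 100% = blank killed by clotrimazole plus chlorhexidine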
E-sel TNF inh – E-selectin induction blockers in HUVEC – imaging, immunofluorescence, high content, primary screen; HUVEC TNFa-induced E-selectin immunofluorescence; inhibition, % at 2 µM; AID 1246, 2008; 120,000 compounds, 0.71% hits;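 active = inhibition above the batch mean plus 3 SD, and confirmed as a hit on visual image review, cut at about 43% in these data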;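 also: 0% = TNF-stimulated DMSO wells and 100% = unstimulated control wells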
ERb SRC1 inh – inhibitors of ERβ-SRC1 coactivator interaction, primary screen, biochemical, TR-FRET, ERβ LBD, SRC-1 peptide. Estrogen receptor beta (Homo sapiens), Q92731. TR-FRET ER-beta LBD / SRC1-Cy5 peptide binding; receptor agonist-loaded with 1 µM estradiol. inhibition, % at 25.6 µM. 86,000 compounds, 1.3% hits. AID 633, 2007;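 active = compounds whose percent inhibition of the receptor-coactivator binding signal exceeds about 50% in the single-dose screen, limit read from the data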;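 also: 0% = receptor plus peptide wells without compound and 100% = peptide-only wells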
Target sequence (Q92731 whole entry, looked up, the tested form may be a part): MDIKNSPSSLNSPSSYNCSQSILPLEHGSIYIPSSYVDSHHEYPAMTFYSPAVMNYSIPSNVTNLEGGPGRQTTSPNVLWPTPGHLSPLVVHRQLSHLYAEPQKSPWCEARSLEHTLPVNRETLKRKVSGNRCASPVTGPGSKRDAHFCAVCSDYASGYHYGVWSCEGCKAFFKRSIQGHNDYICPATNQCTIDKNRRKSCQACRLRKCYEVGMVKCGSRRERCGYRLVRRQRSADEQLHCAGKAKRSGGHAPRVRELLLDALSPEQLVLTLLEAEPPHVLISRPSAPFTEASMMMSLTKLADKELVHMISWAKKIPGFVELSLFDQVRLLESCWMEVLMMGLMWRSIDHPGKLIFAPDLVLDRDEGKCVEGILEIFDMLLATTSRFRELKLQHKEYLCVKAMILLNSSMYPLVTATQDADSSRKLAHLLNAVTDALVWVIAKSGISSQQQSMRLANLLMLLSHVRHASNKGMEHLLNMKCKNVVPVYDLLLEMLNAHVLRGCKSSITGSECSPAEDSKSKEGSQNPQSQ
ERa SRC1 pot – enhancers of ERα–SRC-1 coactivator binding, primary screen, biochemical, TR-FRET, ERα LBD, low estradiol; TR-FRET ERalpha-LBD/SRC-Cy5 coactivator binding, 2 h; 100 = basal binding, no effect; coactivator binding (% of control), % at 25.6 µM; 86,000 compounds, 1.3% hits; in the data active = activity above about 200%;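 also: binding measured in presence of low estradiol as agonist stimulus; 0% = peptide alone without receptor and 100% = receptor with peptide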
cytoskel mod – modifiers of F-actin cytoskeleton organization, primary screen, imaging, HUVEC, phalloidin staining, high-content imaging. HUVEC TNFa F-actin phalloidin imaging. inhibition, % at 2 µM. 91,000 compounds, 0.18% hits. AID 836, 2007;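 active = inhibition above the batch mean plus 3 SD and confirmed as a hit by visual image inspection, cut at about 30% in these data, passing the limit was not always enough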
* marks the source's active call; other numbers are inactive results; . = no result given; [ ] = remark or other dose.

SMILES | ERa coact inh | Candida biofilm | E-sel TNF inh | ERb SRC1 inh | ERa SRC1 pot | cytoskel mod
COc1ccc(OC)c(C(=O)c2coc3ccc(O)cc23)c1 | -10 | 6 | -12 | -5 | 78 | 61*
Cc1nc(Oc2cccc(Cl)c2)c2oc3ccccc3c2n1 | 1 | -5 | -2 | 74*[fluorescence artefact?] | 93 | -9
CCN(CC)c1ccc2c(C)c(-c3ccc(N)cc3)c(=O)oc2c1 | 4 | 3 | -7 | 4 | 80 | .
Cc1cc(C)c(NC(=O)C2CCCN2C(=O)NC2CCCCC2)c(C)c1 (stereo not given) | -7 | 2 | -17 | -10 | 110 | -2
COc1ccc(Cl)c(Cn2c(NCCCO)nc3c2c(=O)n(C)c(=O)n3C)c1 | -8 | 9 | . | -3 | 135 | 6
O=C(CSc1nnc(-c2cccnc2)o1)c1cc2ccccc2oc1=O | -4 | -2 | -17 | 3 | 221* | -17
CC(=O)N/C(=N\OCc1ccccc1Cl)c1nonc1NC(C)=O | . | . | -16 | . | . | .
CN(C)CCN1CCc2ccccc21 | 40 | 4 | 7 | 55*[fluorescence artefact?] | 48 | 0
COc1ccc(NC(=O)CN2CCN(C3c4ccccc4-c4ccccc43)CC2)cc1 | -13 | 6 | -30 | 8 | 71 | -12
CCOC(=O)CC(=O)CSc1nc(C)nc2c1oc1ccccc12 | -9 | 6 | -15 | 5 | 92 | 17
CCOC(=O)CNC(=O)CSc1ncnc2c1cnn2-c1ccc(Cl)cc1 | -17 | 6 | -18 | -8 | 206* | 8
COc1ccc(-c2ccc(-c3noc(-c4ccc(OC)c(OC)c4)n3)c(OC)n2)cc1 | 80* | 4 | . | 44 | 87 | .
O=c1c2c([nH]c3ccc(Br)cc13)CCCC2 | 8 | 3 | . | 6 | 83 | .
Cc1ccc(C(=O)C2CCN(CC(=O)N3CCN(c4ccc(F)cc4)CC3)CC2)cc1 | . | . | -19 | . | . | .
COc1ccc(C(=O)N2CCN(C(=O)Cc3ccccc3)CC2)cc1OC | -1 | 7 | 17 | -1 | 99 | -42
Cc1cc(=O)oc2cc(OCc3ccc(C(=O)OCC(=O)Nc4ccccc4OC(F)F)cc3)ccc12 | . | . | 22 | . | . | .
CCN(CC)CCOc1ccccc1C(C)=O | . | . | 6 | . | . | .
COc1ccccc1NC(=O)Cc1noc(CSc2nnc(C)n2C)n1 | . | . | 2 | . | . | .
CCn1c(CSc2nnc(-c3ccc4c(c3)OCO4)o2)nc2cc(S(=O)(=O)N(C)C)ccc21 | . | . | -36 | . | . | .
Cc1ccc2c(COC(=O)c3n[nH]c4ccccc34)cc(=O)oc2c1 | 16 | -3 | -25 | 15 | 200* | .
COc1ccc(NC(=O)c2noc3c2CCC3)cc1 | 86*[fluorescence artefact?] | 1 | 18 | 90*[fluorescence artefact?] | 44 | .
Cc1nc2c(ccc3nc(NC(=O)c4ccc(S(=O)(=O)N(C)C)cc4)sc32)s1 | 19 | 3 | 32 | 12 | 241*[fluorescence artefact?] | -45
CC(C)Cn1c(CN2CCN(c3ccccc3F)CC2)nc2c1c(=O)[nH]c(=O)n2C | -2 | 6 | . | -4 | 124 | 2
CCNC(=O)NC(=O)C(C)OC(=O)CNS(=O)(=O)c1c(Cl)cc(Br)cc1Cl (stereo not given) | . | . | 17 | . | . | .
COC(=O)CSc1nc2cc(C)cc(C)c2cc1C#N | 1 | 3 | . | 10 | 210* | 2
SMILES | ERa coact inh | Candida biofilm | E-sel TNF inh | ERb SRC1 inh | ERa SRC1 pot | cytoskel mod
CCOC(=O)Cn1c(-c2ccccc2)nc2ccccc2c1=O | . | . | 13 | . | . | -3
CC1=C(C(=O)Nc2ccc(Cl)cc2)C2(CCCCC2)C(C(N)=O)C(=S)N1 (stereo not given) | . | . | -11 | . | . | .
CCCn1cc(NC(=O)c2cc(-c3ccccc3)on2)cn1 | 5 | -2 | 23 | -1 | 96 | .
O=C(CSc1ncnc2c1cnn2Cc1ccccc1)Nc1ccc2c(c1)OCCO2 | 1 | 9 | -33 | -3 | 97 | -6
CCCOC(=O)c1ccc(Oc2coc3c(CN(CC)CC)c(O)ccc3c2=O)cc1 | . | . | -10 | . | . | .
COc1cccc2sc(N(CCCN(C)C)C(=O)c3sc4ccccc4c3Cl)nc12 | . | . | -1 | . | . | .
COc1nc(N2CCCC2)nc(-n2cc(-c3ccccc3)nn2)n1 | 8 | 3 | . | 11 | 113 | .
CCOC(=O)Cc1csc(NC(=O)c2c(O)c3ccccc3n(C)c2=O)n1 | 2 | 10 | . | 13 | 105 | .
CC(=O)N[C@@H](Cc1c[nH]c2ccccc12)C(=O)OCC(=O)Nc1ccc(Cl)c(S(=O)(=O)N(C)C)c1 | . | . | 62* | . | . | .
Cc1ccc(S(=O)(=O)N2CCCN(c3nc4cc(C)ccc4cc3C#N)CC2)cc1 | 35 | 2 | -9 | 45 | 350*[fluorescence artefact?] | -15
O=C(O)CN1C(=O)C2C3CC(C2C1=O)C1C(c2ccc(F)cc2)c2sc(=O)[nH]c2SC31 (stereo not given) | . | . | -12 | . | . | .
CCOC(=O)c1ccc(NC(=O)c2c(O)c3ccccc3n(C)c2=O)cc1 | 63* | 10 | . | 43 | 169 | .
O=[N+]([O-])c1cc2c(cc1/C=N/Nc1nc(Nc3ccccc3)nc(N3CCCCC3)n1)OCO2 | . | . | 57* | . | . | 7
CCOc1cc(C(=O)OCC(=O)c2c(C)[nH]c3ccccc23)ccc1OCC(=O)N1CCOCC1 | -6 | . | -11 | 1 | 103 | 50*
COc1cccc(C(=O)NC(C)C(c2cccs2)N2CCN(C)CC2)c1 (stereo not given) | -32 | 7 | . | 67*[fluorescence artefact?] | 115 | -22
COc1ccc2c(c1)c(=O)oc1cc3oc(C)c(C)c3cc12 | 67* | 7 | 29 | 57* | 72 | .
COc1ccc(C(=O)Cc2nnc(C)s2)cc1 | . | . | 0 | . | . | .
CC(C)(C)c1cc(OC(=O)c2ccncc2)ccc1O | -5 | 4 | 93* | -3 | 110 | 2
COc1ccccc1C1(CC(=O)N2CCCCC2)CCOC(C(C)C)C1 (stereo not given) | 4 | 0 | 20 | 2 | 107 | -1
Cc1ccc(-c2noc(CSc3nnc(Cc4ccccc4)n3-c3cccc(C)c3)n2)cc1 | -5 | -2 | -16 | 0 | 76 | 6
Cc1nn(-c2ccccc2)c2sc(C(=O)OCC(=O)N3CCCCC3)cc12 | 2 | 6 | . | -1 | 124 | .
Cc1nc2c(c(=O)n1CC1CCCO1)c1nc3ccccc3nc1n2Cc1ccc2c(c1)OCO2 (stereo not given) | 69*[fluorescence artefact?] | 4 | . | 58*[fluorescence artefact?] | 108 | .
Nc1ccc2nc3n(c(=O)c2c1)CCC3 | 11 | -3 | . | 18 | 215* | -7
CCCOCC1CC2(SC(=Nc3ccc(C)cc3)NC2=O)C(=O)O1 (stereo not given) | -6 | 8 | 11 | 69*[fluorescence artefact?] | 106 | 9
COc1ccc(-c2nc3c(c(=O)[nH]c(=O)n3Cc3ccccc3)n2C)cc1 | 35 | 3 | 8 | 41 | 270*[fluorescence artefact?] | 8
COc1cc(-c2noc(CCC(=O)Nc3cccnc3)n2)cc(OC)c1OC | 1 | 11 | 62* | -9 | 109 | -13
